# Assay results: PubChem BioAssay (Tox21)
# Several values for one entry are separate records, joined by “and”; a condition that tells them apart may be missing. Equal entries are not always repeated. Results filed as inconclusive are left out. Where a call stands in place of a potency, no number is given. Some compounds were tested as several samples or in several runs, with calls that do not always agree. Activity calls are given as the source filed them. Calls follow the shape of the full dose curve.
# Experiment: p53 small molecule agonists, cell-based qHTS assay with human liver microsomes: qHTS cell viability counter screen (AID 1963579)
# Details: p53RE-bla HCT-116 viability, ATP luminescence, 16 h, HLM; series mostly up to 66 µM; activity change, negative = cytotoxicity: at the top concentration
# How it was run: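 Seed p53RE-bla cells at 4,000 per well; incubate 5 h at 37 C; add compound, human liver microsomes and NADPH; incubate 16 h at 37 C; add CellTiter-Glo; after 30 min at room temperature, read luminescence.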
# Also: nearly all actives have a fitted effect of over 45% in size.
# Potency is read from the fitted curve at half-maximal effect.
Compound,Potency,"activity change, negative = cytotoxicity"
Cc1ccc(N)cc1Cl,inactive,–
Cc1ncc(CNC(=O)N(CCCl)N=O)c(N)n1,–,1.57% [at 30.3 µM] (inactive)
O=C(O)COc1cc(Cl)c(Cl)cc1Cl,inactive,–
Clc1ccc(Cl)c(Cl)c1,inactive,–
CCOC(=O)CC(SP(=O)(OC)OC)C(=O)OCC (centres undefined),inactive,–
CCCC[n+]1ccc(C)cc1,inactive and 40.6 µM (active),–
CCCCCCCCCCCCCCCCn1cc[n+](C)c1,37.1 µM (active) and inactive and 46.2 µM (active),–
COc1ccc(N)cc1,inactive,–
O=C(O)c1ccc(=O)[nH]c1,–,9.06% [at 30.3 µM] (inactive)
O=[N+]([O-])c1cc(Cl)c(Cl)c(Cl)c1,–,0.362% (inactive)
c1ccc(NNc2ccccc2)cc1,inactive,–
CCCSC(=O)Cl,–,4.93% (inactive)
COCCl,inactive,–
OCC(O)CO,inactive,–
O=C1C2CC=CCC2C(=O)N1SC(Cl)(Cl)Cl (centres undefined),–,4.97% (inactive)
CNC(=O)N(C)c1nnc(C(C)(C)C)s1,inactive,–
COc1cc(N)c(Cl)cc1C(=O)NC1CN2CCC1CC2 (centres undefined),–,6.45% [at 30.3 µM] (inactive)
CCCCCCCCCl,–,-8.76% (inactive)
COc1cc(OC)nc(NC(=O)NS(=O)(=O)c2ncccc2C(=O)N(C)C)n1,–,3.21% (inactive)

Compound,Potency,"activity change, negative = cytotoxicity"
NC(=S)c1c(Cl)cccc1Cl,–,5.68% (inactive)
NNC(N)=S,–,-28.9% (inactive)
OCCCCO,inactive,–
NNC(=O)c1ccccc1,41.9 µM (active),–
CCCCCCCCCCCCCCCCCC(=O)O,inactive,–
O=C(NC(=O)c1c(F)cccc1F)Nc1ccc(Cl)cc1,inactive,–
Nc1ccc(Cl)c(Cl)c1,inactive,–
CCOP(=O)(OCC)OP(=O)(OCC)OCC,–,-13.2% (inactive)
CC1C=[C-]C=C1.[C-]#[O+].[C-]#[O+].[C-]#[O+].[Mn],inactive,–
CCOP(=O)(OCC)SCCSCC,inactive,–
CCCCCCCCCCCCCCCC[N+](C)(C)C,inactive,–
CCCCCCCCCC(CC)c1ccc(S(=O)(=O)O)cc1 (centres undefined),inactive,–
COP(=S)(OC)Oc1cc(Cl)c(Cl)cc1Cl,inactive,–
CC(=O)C(C)(C)C,–,10.6% (inactive)
CCOP(=O)(CN(CCO)CCO)OCC,–,11.5% (inactive)
Nc1ccc(Cl)cc1N,–,0.686% (inactive)
COC(=O)c1ccccc1CS(=O)(=O)NC(=O)Nc1nc(OC)cc(OC)n1,–,7.07% (inactive)
C1CN2CCN1CC2,inactive,–

# Experiment: p53 small molecule agonists, cell-based qHTS assay with rat liver microsomes: qHTS cell viability counter screen (AID 1963580)
# Details: p53RE-bla HCT-116 + rat microsomes, ATP viability, 16 h; series mostly up to 66 µM; activity change, negative = cytotoxicity: at the top concentration
# How it was run: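 p53RE-bla HCT-116 cells were exposed 16 h at 37 C to compounds with rat liver microsomes (0.5 mg/mL) and NADPH (0.5 mg/mL). Viability was measured in the same wells as ATP content by CellTiter-Glo luminescence.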
Compound,Potency,"activity change, negative = cytotoxicity"
Cc1ccc(N)cc1Cl,inactive,–
Cc1ncc(CNC(=O)N(CCCl)N=O)c(N)n1,–,-13.1% [at 30.3 µM] (inactive)
O=C(O)COc1cc(Cl)c(Cl)cc1Cl,inactive,–
Clc1ccc(Cl)c(Cl)c1,–,0.121% (inactive)
CCOC(=O)CC(SP(=O)(OC)OC)C(=O)OCC (centres undefined),inactive,–
CCCC[n+]1ccc(C)cc1,inactive and 20.3 µM (active),–
COc1ccc(N)cc1,inactive,–
O=C(O)c1ccc(=O)[nH]c1,–,0.359% [at 30.3 µM] (inactive)
O=[N+]([O-])c1cc(Cl)c(Cl)c(Cl)c1,–,1.3% (inactive)
c1ccc(NNc2ccccc2)cc1,inactive,–
CCCSC(=O)Cl,–,0.163% (inactive)
COCCl,–,-0.0548% [at 30.3 µM] (inactive)
OCC(O)CO,inactive,–
O=C1C2CC=CCC2C(=O)N1SC(Cl)(Cl)Cl (centres undefined),–,2.01% (inactive)
CNC(=O)N(C)c1nnc(C(C)(C)C)s1,inactive,–
COc1cc(N)c(Cl)cc1C(=O)NC1CN2CCC1CC2 (centres undefined),–,-1.12% [at 30.3 µM] (inactive)
CCCCCCCCCl,–,17.6% (inactive)
COc1cc(OC)nc(NC(=O)NS(=O)(=O)c2ncccc2C(=O)N(C)C)n1,–,2.57% (inactive)
NC(=S)c1c(Cl)cccc1Cl,–,-1.02% (inactive)

Compound,Potency,"activity change, negative = cytotoxicity"
OCCCCO,inactive,–
NNC(=O)c1ccccc1,–,-1.85% (inactive)
CCCCCCCCCCCCCCCCCC(=O)O,inactive,–
O=C(NC(=O)c1c(F)cccc1F)Nc1ccc(Cl)cc1,inactive,–
Nc1ccc(Cl)c(Cl)c1,–,5.24% (inactive)
CCOP(=O)(OCC)OP(=O)(OCC)OCC,–,-6.87% (inactive)
CC1C=[C-]C=C1.[C-]#[O+].[C-]#[O+].[C-]#[O+].[Mn],–,-1.23% (inactive)
CCOP(=O)(OCC)SCCSCC,inactive,–
CCCCCCCCCCCCCCCC[N+](C)(C)C,inactive,–
CC(C)=C[C@@H]1[C@@H](C(=O)OCc2coc(Cc3ccccc3)c2)C1(C)C,inactive,–
CCCCCCCCCC(CC)c1ccc(S(=O)(=O)O)cc1 (centres undefined),inactive and 40.8 µM (active),–
COP(=S)(OC)Oc1cc(Cl)c(Cl)cc1Cl,inactive,–
CC(=O)C(C)(C)C,–,1.8% (inactive)
CCOP(=O)(CN(CCO)CCO)OCC,–,5.95% (inactive)
c1ccc(Nc2ccc3ccccc3c2)cc1,inactive,–
Nc1ccc(Cl)cc1N,–,-3.98% (inactive)
COC(=O)c1ccccc1CS(=O)(=O)NC(=O)Nc1nc(OC)cc(OC)n1,–,2.83% (inactive)
C1CN2CCN1CC2,inactive,–

# Experiment: p53 small molecule agonists, cell-based qHTS assay: qHTS cell viability counter screen (AID 1963581)
# Details: p53RE-bla HCT-116 viability, ATP luminescence, 16 h; series mostly up to 66 µM; activity change, negative = cytotoxicity: at the top concentration
# How it was run: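 Following 5 h attachment, HCT-116 p53RE-bla cells took up compound for 16 h at 37 C; the reporter was read with B/G FRET substrate (2 h RT), and viability then via CellTiter-Glo ATP luminescence.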
Compound,"activity change, negative = cytotoxicity",Potency
Cc1ccc(N)cc1Cl,13.1% (inactive),–
Cc1ncc(CNC(=O)N(CCCl)N=O)c(N)n1,13.3% [at 30.3 µM] (inactive),–
O=C(O)COc1cc(Cl)c(Cl)cc1Cl,–,inactive
Clc1ccc(Cl)c(Cl)c1,–,inactive
CCOC(=O)CC(SP(=O)(OC)OC)C(=O)OCC (centres undefined),–,inactive
CCCC[n+]1ccc(C)cc1,–,inactive
CCCCCCCCCCCCCCCCn1cc[n+](C)c1,–,25.8 µM (active)
COc1ccc(N)cc1,–,inactive
O=C(O)c1ccc(=O)[nH]c1,-7.41% [at 30.3 µM] (inactive),–
O=[N+]([O-])c1cc(Cl)c(Cl)c(Cl)c1,0% (inactive),–
c1ccc(NNc2ccccc2)cc1,–,inactive
CCCSC(=O)Cl,-11.8% (inactive),–
COCCl,–,inactive
OCC(O)CO,–,inactive
O=C1C2CC=CCC2C(=O)N1SC(Cl)(Cl)Cl (centres undefined),–,inactive
CNC(=O)N(C)c1nnc(C(C)(C)C)s1,–,inactive
COc1cc(N)c(Cl)cc1C(=O)NC1CN2CCC1CC2 (centres undefined),-9.13% [at 30.3 µM] (inactive),–
CCCCCCCCCl,–,inactive

Compound,"activity change, negative = cytotoxicity",Potency
COc1cc(OC)nc(NC(=O)NS(=O)(=O)c2ncccc2C(=O)N(C)C)n1,8.07% (inactive),–
NC(=S)c1c(Cl)cccc1Cl,14.4% (inactive),–
NNC(N)=S,–,inactive
OCCCCO,–,inactive
NNC(=O)c1ccccc1,-11.4% (inactive),–
CCCCCCCCCCCCCCCCCC(=O)O,–,inactive
O=C(NC(=O)c1c(F)cccc1F)Nc1ccc(Cl)cc1,–,inactive
Nc1ccc(Cl)c(Cl)c1,–,inactive
CCOP(=O)(OCC)OP(=O)(OCC)OCC,0.689% (inactive),–
CC1C=[C-]C=C1.[C-]#[O+].[C-]#[O+].[C-]#[O+].[Mn],-6.19% (inactive),–
CCOP(=O)(OCC)SCCSCC,–,inactive
CCCCCCCCCCCCCCCC[N+](C)(C)C,-22.7% [at 30.3 µM] (inactive),–
CC(C)=C[C@@H]1[C@@H](C(=O)OCc2coc(Cc3ccccc3)c2)C1(C)C,–,inactive
CCCCCCCCCC(CC)c1ccc(S(=O)(=O)O)cc1 (centres undefined),–,inactive and 48.5 µM (active)
COP(=S)(OC)Oc1cc(Cl)c(Cl)cc1Cl,–,inactive
CC(=O)C(C)(C)C,5.62% (inactive),–
Nc1ccc(Cl)cc1N,–,inactive
